Data: PubChem BioAssay (NCATS)
Values joined by “and” are separate entries in the source; they are usually repeats but may differ in a detail not shown here. Equal values may be shown once. Records with an inconclusive call do not appear. Active and inactive are the calls of the source. Unless noted, calls follow the shape of the full dose curve.

Tests used:
[1] = target: DNA dC->dU-editing enzyme APOBEC-3G (Homo sapiens) (UniProt Q9HC16); assay: qHTS for inhibitors of Vif-A3G interactions: Validation (AID 588379; active = well fitted inhibition curve with a large enough effect; also: 0% is about no effect)
In short: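 HeLa cells stably expressing Vif and A3G-eYFP, 700 cells/well, incubated overnight at 37 deg C, then exposed to compound overnight at 37 deg C. Inhibition of Vif-mediated degradation read as increased yellow fluorescence (Ex 488/Em 500-530) by laser-scanning cytometry.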

[2] = target: Estrogen receptor (Homo sapiens) (UniProt P03372); assay: qHTS assay for small molecule antagonists of estrogen receptor alpha signaling (AID 588513; active = well fitted curve in the direction sought with a large enough effect in the signal ratio, with a control signal flat, not every such curve was filed as active; the % refers to the signal ratio; also: % is scaled to controls: 0 for no effect and ±100 for the full control effect)
In short: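 Beta-lactamase reporter, antagonist mode, HEK 293 GripTite cells; 0.5nM E2 stimulus, 18 h, 37 C; CCF4 dye 2 h RT; fluorescence. IC50 and efficacy from Hill fits, normalized to E2 and DMSO.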

[3] = target: Estrogen receptor (Homo sapiens) (UniProt P03372); assay: qHTS assay for small molecule agonists of estrogen receptor alpha signaling (AID 588514);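 also: 0% = vehicle only and 100% = reference agonist; nearly all actives have a fitted effect of over 70% in size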
In short: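 Cells were plated at 5000/well, incubated 4 hrs at 37 C, dosed with compound titration series, incubated 18 hrs at 37 C, loaded with CCF4 dye for 2 hrs at RT, then fluorescence was read.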

[4] = target: Bile acid receptor (Homo sapiens) (UniProt Q96RI1); assay: qHTS assay for small molecule agonists of farnesoid X receptor signaling (AID 588527); conditions: HEK293T FXR-UAS-bla, beta-lactamase ratio, 16 h; stronger effect = higher value;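 also: series mostly up to about 77 µM; 0% = vehicle basal and 100% = reference agonist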
In short: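 FXR-UAS-bla HEK293T cells (10% dialyzed FBS) preincubated 5-7 h at 37 C, then compounds at up to 92 uM for 16 h at 37 C. CCF4 beta-lactamase read-out after 2 h RT. Normalized to chenodeoxycholic acid (100 uM) and DMSO; Hill fit gave EC50 and efficacy.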

[5] = target: Peroxisome proliferator-activated receptor gamma (Homo sapiens) (UniProt P37231); assay: qHTS assay for small molecule antagonists of peroxisome proliferator-activated receptor gamma signaling (AID 588537; active = well fitted inhibition curve with a large enough effect in the signal ratio, with a control signal flat, not every such curve was filed as active; the % refers to the signal ratio;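 also: reporter cells co-stimulated with 50 nM rosiglitazone agonist during compound treatment; % of control where 0% means no effect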)
In short: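 PPARγ-UAS-bla HEK293 cells (3000/well) in 1% charcoal/dextran-stripped FBS are treated with compound, then stimulated with 50 nM rosiglitazone for 16 h at 37 °C. Read-out is CCF4 β-lactamase fluorescence after 2 h at RT. IC50 comes from Hill fits normalised to rosiglitazone and DMSO.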

[6] = target: Bile acid receptor (Homo sapiens) (UniProt Q96RI1); assay: qHTS assay for small molecule antagonists of farnesoid X receptor signaling (AID 588526); also: % is scaled to controls: 0 for no effect and ±100 for the full control effect
In short: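 Antagonist mode: titrated compounds tested against chenodeoxycholic acid stimulation (normalized to 50 uM CDCA and DMSO) in GeneBLAzer HEK293T cells for 16 h. Beta-lactamase read by CCF4 fluorescence; IC50 from Hill fits.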

[7] = target: Glucocorticoid receptor (Homo sapiens) (UniProt P04150); assay: qHTS assay for small molecule agonists of glucocorticoid receptor signaling (AID 588532; active = well fitted curve in the direction sought with a large enough effect in the signal ratio, with a control signal flat; the % refers to the signal ratio;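 also: 100% = dexamethasone at 0.1 µM and 0% = DMSO only wells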); conditions: HeLa MMTV-bla, beta-lactamase ratio, agonist, 18 h; stronger effect = higher value; percent of dexamethasone control, DMSO zero
In short: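 Cells were plated and rested 3-5 h at 37 C, compounds were added in titration and incubated 18 h, then CCF4 substrate was loaded for 2 h at RT before reading blue/green fluorescence. EC50 came from Hill-equation fitting.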

[8] = target: Glucocorticoid receptor (Homo sapiens) (UniProt P04150); assay: qHTS assay for small molecule antagonists of glucocorticoid receptor signaling (AID 588533; active = well fitted inhibition curve with a large enough effect in the signal ratio, with a control signal flat, not every such curve was filed as active; the % refers to the signal ratio; also: % is scaled to controls: 0 for no effect and ±100 for the full control effect)
In short: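 Antagonist-mode qHTS: compound titrations added to GRE-bla HeLa cells, then dexamethasone 2 nM final; 18 h, 37 C. CCF4 FRET fluorescence normalized to dexamethasone and DMSO; IC50 from Hill fit.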

[9] = target: Peroxisome proliferator-activated receptor delta (Homo sapiens) (UniProt Q03181); assay: qHTS assay for small molecule agonists of peroxisome proliferator-activated receptor delta signaling (AID 588534);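 also: 0% = DMSO basal wells and 100% = positive control agonist at 10 µM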
In short: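 Fluorescence from CCF4 substrate cleavage by beta-lactamase reporter, read 2 hrs at RT, measured agonist activity. Compounds were tested with 18 hrs exposure at 37 C. Concentration-response data fitted to Hill equation.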

[10] = qHTS assay for small molecule antagonists of peroxisome proliferator-activated receptor delta signaling (AID 588535; active = well fitted inhibition curve with a large enough effect in the signal ratio, with a control signal flat, not every such curve was filed as active; the % refers to the signal ratio;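 as to max response: cells co-treated with a PPAR-delta agonist as stimulator during compound exposure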); conditions: HEK293T PPARd-UAS-bla, beta-lactamase FRET ratio, 18 h; 460 nm channel
In short: (§1)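 Antagonist-mode beta-lactamase reporter (GeneBLAzer PPAR-delta-UAS-bla) in HEK293T cells, 2% charcoal/dextran FBS, 4000 cells/well. Compound titrations, 18 h at 37 C; CCF4 ratio read, IC50 and efficacy from Hill fits.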

[11] = target: Peroxisome proliferator-activated receptor delta (Homo sapiens) (UniProt Q03181); assay: as above
In short: as §1

[12] = target: Peroxisome proliferator-activated receptor gamma (Homo sapiens) (UniProt P37231); assay: qHTS assay for small molecule agonists of peroxisome proliferator-activated receptor gamma signaling (AID 588536; active = well fitted curve in the direction sought with a large enough effect in the signal ratio, with a control signal flat, not every such curve was filed as active; the % refers to the signal ratio;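 also: 0% = DMSO basal wells and 100% = rosiglitazone at 2 µM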)
In short: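 GeneBLAzer PPAR-gamma-UAS-bla HEK293 cells in 1% charcoal/dextran-treated FBS medium were treated 16 h at 37 C with compounds. Beta-lactamase activity was read by CCF4 ratio (460/530 nm). Response was normalized to 2 uM rosiglitazone (100%) and DMSO, then Hill-fitted for EC50 and efficacy.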

[13] = target: Vitamin D3 receptor (Homo sapiens) (UniProt P11473); assay: qHTS assay for small molecule antagonists of vitamin D receptor signaling (AID 588541);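 also: receptor activated by calcitriol during compound treatment; series mostly up to about 77 µM; % is scaled to controls: 0 for no effect and ±100 for the full control effect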
In short: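 VDR-UAS-bla HEK293T cells in 2% charcoal-stripped FBS were stimulated with 1-alpha,25-dihydroxyvitamin D3 (3 nM final) plus compound for 16 h at 37 C. The beta-lactamase CCF4 readout was normalized to 50 nM agonist and DMSO, and Hill fits gave IC50.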

[14] = target: Vitamin D3 receptor (Homo sapiens) (UniProt P11473); assay: qHTS assay for small molecule agonists of vitamin D receptor signaling (AID 588543);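 also: 0% = DMSO basal and 100% = reference agonist control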
In short: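 β-lactamase reporter, VDR-UAS-bla HEK293T, agonist mode. Cells plated 5 h at 37 °C, compound titration 16 h at 37 °C, CCF4 dye 2 h RT, ratio 460/530 nm. Hill fit → EC50, efficacy vs 50 nM 1α,25-(OH)2D3.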

[15] = qHTS assay for small molecule agonists of retinoid X receptor alpha signaling (AID 588544); conditions: HEK293T RXRa-UAS-bla, beta-lactamase reporter, 18 h; 530 nm emission;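 as to activation: 0% = DMSO basal wells and 100% = reference agonist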
[16] = target: Retinoic acid receptor RXR-alpha (Homo sapiens) (UniProt P19793); assay: as above
[17] = target: Thyroid hormone receptor beta (Homo sapiens) (UniProt P10828); assay: qHTS assay for small molecule agonists of thyroid hormone receptor beta signaling (AID 588545)
In short: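 Agonist-mode beta-lactamase reporter assay, HEK 293 cells, 2% charcoal/dextran FBS; cells plated 4 hrs, compound 18 hrs at 37 C, CCF4 2 hrs RT. Normalized to 10 nM T3 (100%) and DMSO (0%); Hill fit gives EC50, efficacy.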

[18] = qHTS assay for small molecule antagonists of retinoid X receptor alpha signaling (AID 588546); conditions: HEK293T RXRa-UAS-bla, beta-lactamase ratio, antagonist mode; measured here: W530 green channel, cytotoxicity proxy
In short: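 Beta-lactamase reporter inhibition, read as CCF4 fluorescence ratio (ex 405, em 460/530 nm) after 2 h at RT. HEK293T UAS-bla cells, 2500/well, were stimulated with 9-cis-RA at 500 or 100 nM final alongside test compound for 18 h at 37 C.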

[19] = target: Androgen receptor (Homo sapiens) (UniProt P10275); assay: qHTS assay for small molecule agonists of androgen receptor signaling (AID 588515; active = well fitted curve in the direction sought with a large enough effect in the signal ratio, with a control signal flat; the % refers to the signal ratio; also: % is scaled to controls: 0 for no effect and ±100 for the full control effect); conditions: AR-UAS-bla HEK293, beta-lactamase ratio, agonist 16 h; stronger effect = higher value
In short: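 EC50 and efficacy came from Hill fits of titrations (up to 92 uM) normalized to 30 nM R1881 as 100% and DMSO as 0%. Compound exposure was 16 h at 37 C on AR-UAS-bla HEK293 cells, with a 405/460/530 nm CCF4 fluorescence read.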

[20] = target: Androgen receptor (Homo sapiens) (UniProt P10275); assay: qHTS assay for small molecule antagonists of androgen receptor signaling (AID 588516; active = well fitted curve in the direction sought with a large enough effect in the signal ratio, with a control signal flat, not every such curve was filed as active; the % refers to the signal ratio; also: % is scaled to controls: 0 for no effect and ±100 for the full control effect)
In short: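 HEK293 AR-UAS-bla cells, 10% dialyzed FBS medium; cpd titration + R1881 10 nM final, 16 h 37 C; CCF4 2 h RT; FRET ratio; IC50/efficacy via Hill fit.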

Sequence of Glucocorticoid receptor (Homo sapiens) (P04150 whole entry, looked up): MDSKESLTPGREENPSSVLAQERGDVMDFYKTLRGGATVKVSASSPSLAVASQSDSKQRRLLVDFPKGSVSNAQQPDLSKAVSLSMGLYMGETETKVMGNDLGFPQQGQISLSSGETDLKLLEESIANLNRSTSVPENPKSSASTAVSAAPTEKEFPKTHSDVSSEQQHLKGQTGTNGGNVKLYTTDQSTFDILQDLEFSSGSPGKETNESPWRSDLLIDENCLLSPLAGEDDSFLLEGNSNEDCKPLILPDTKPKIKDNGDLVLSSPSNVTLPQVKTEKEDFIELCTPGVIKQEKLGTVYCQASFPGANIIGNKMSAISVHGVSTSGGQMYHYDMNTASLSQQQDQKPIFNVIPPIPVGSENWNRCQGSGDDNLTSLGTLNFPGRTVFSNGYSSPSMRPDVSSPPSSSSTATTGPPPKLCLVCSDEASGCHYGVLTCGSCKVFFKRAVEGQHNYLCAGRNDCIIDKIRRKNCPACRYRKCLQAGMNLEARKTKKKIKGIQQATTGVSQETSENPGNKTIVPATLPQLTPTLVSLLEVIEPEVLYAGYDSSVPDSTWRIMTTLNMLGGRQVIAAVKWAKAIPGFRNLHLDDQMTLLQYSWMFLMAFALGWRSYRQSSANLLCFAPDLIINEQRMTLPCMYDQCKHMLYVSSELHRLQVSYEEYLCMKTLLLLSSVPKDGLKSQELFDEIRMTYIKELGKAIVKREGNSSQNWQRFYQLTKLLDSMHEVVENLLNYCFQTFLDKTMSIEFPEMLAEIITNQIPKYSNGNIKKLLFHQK
Sequence of Bile acid receptor (Homo sapiens) (Q96RI1 whole entry, looked up): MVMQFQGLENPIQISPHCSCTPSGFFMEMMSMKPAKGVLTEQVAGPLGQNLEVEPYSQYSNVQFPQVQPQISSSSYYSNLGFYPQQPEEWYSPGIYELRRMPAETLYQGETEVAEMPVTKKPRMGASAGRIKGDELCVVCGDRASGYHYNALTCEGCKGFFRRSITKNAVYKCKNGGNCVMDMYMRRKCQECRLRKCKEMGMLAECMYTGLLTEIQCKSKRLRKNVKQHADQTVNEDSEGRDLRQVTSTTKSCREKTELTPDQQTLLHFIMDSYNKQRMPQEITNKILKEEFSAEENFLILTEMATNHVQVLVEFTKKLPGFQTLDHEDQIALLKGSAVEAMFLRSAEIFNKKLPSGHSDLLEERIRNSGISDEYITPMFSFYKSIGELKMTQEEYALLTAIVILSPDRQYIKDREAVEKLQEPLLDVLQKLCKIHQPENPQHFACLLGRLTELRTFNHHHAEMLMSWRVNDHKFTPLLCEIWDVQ
Sequence of Thyroid hormone receptor beta (Homo sapiens) (P10828 whole entry, looked up): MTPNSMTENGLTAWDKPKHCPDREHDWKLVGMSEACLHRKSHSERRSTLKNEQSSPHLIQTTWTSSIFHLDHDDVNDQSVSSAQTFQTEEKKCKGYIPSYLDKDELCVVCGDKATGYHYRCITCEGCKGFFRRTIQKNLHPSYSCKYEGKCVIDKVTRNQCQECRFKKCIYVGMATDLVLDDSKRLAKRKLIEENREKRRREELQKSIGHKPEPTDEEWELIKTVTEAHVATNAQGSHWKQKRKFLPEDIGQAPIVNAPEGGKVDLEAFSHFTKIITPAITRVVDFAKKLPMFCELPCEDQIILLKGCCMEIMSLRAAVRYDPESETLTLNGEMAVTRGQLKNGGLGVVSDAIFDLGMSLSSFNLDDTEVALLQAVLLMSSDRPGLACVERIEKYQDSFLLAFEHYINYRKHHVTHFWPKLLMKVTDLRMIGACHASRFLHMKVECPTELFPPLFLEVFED
Sequence of Estrogen receptor (Homo sapiens) (P03372 whole entry, looked up): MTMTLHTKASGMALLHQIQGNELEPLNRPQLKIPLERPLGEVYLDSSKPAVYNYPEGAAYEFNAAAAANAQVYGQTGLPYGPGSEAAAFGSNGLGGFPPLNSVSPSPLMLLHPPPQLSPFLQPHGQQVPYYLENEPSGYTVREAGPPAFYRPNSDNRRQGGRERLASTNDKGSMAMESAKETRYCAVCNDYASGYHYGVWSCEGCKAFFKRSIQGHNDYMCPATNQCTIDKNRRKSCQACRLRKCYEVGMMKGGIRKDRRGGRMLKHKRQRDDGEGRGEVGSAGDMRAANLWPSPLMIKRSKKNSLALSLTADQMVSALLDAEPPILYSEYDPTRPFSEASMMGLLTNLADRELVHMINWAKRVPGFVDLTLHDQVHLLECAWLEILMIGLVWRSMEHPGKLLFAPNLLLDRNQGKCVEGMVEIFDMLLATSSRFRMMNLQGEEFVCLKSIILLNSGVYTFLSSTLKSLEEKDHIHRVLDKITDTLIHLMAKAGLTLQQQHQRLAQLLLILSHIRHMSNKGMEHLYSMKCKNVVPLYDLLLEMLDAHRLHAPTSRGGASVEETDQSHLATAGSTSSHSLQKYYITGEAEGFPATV
Sequence of Peroxisome proliferator-activated receptor delta (Homo sapiens) (Q03181 whole entry, looked up): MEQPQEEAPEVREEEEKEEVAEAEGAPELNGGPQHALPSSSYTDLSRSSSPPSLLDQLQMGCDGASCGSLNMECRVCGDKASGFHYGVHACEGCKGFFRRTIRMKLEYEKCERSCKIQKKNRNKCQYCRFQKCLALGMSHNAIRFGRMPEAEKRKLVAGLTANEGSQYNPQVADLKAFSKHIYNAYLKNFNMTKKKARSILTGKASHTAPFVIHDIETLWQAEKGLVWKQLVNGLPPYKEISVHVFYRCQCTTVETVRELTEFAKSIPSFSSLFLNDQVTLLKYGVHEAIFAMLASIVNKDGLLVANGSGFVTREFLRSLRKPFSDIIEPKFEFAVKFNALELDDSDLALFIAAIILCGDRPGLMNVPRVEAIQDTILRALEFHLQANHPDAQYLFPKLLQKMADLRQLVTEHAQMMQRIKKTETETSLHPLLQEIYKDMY
Sequence of Peroxisome proliferator-activated receptor gamma (Homo sapiens) (P37231 whole entry, looked up): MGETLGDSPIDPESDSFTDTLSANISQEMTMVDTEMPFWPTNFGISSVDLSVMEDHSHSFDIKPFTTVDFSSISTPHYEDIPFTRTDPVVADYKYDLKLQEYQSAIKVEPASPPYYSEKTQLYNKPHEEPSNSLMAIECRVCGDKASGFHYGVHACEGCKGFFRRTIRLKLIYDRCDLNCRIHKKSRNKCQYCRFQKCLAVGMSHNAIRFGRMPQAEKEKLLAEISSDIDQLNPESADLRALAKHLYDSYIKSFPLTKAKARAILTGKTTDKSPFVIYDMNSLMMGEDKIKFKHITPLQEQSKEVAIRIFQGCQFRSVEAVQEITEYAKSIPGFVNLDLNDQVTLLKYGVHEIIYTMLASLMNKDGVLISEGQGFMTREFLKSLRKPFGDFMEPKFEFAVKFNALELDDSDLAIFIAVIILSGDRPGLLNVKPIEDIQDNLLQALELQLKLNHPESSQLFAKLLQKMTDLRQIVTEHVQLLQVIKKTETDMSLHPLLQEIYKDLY
Sequence of Androgen receptor (Homo sapiens) (P10275 whole entry, looked up): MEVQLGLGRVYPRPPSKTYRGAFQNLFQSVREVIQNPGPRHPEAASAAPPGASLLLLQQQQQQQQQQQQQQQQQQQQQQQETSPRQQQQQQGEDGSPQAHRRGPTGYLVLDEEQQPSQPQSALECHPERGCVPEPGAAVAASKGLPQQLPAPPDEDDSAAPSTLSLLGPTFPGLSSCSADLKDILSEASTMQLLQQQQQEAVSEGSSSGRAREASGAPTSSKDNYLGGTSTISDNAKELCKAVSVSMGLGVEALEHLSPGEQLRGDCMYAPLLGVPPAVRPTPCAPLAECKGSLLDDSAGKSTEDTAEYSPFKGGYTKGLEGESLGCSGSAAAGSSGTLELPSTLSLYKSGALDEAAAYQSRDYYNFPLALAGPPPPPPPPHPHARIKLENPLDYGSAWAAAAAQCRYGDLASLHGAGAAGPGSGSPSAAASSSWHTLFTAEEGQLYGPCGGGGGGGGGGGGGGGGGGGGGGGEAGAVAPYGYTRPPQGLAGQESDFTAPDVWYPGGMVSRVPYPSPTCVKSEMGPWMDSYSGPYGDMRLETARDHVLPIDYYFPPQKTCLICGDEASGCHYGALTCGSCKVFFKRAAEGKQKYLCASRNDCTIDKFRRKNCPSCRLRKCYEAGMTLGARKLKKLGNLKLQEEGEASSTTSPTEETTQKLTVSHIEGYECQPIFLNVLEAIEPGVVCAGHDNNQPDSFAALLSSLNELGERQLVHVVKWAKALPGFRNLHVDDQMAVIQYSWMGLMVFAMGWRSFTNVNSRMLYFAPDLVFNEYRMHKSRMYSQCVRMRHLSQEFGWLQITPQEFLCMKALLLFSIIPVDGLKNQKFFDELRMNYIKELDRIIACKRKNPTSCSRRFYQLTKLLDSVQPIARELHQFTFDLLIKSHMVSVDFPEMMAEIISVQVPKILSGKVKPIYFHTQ
Sequence of Vitamin D3 receptor (Homo sapiens) (P11473 whole entry, looked up): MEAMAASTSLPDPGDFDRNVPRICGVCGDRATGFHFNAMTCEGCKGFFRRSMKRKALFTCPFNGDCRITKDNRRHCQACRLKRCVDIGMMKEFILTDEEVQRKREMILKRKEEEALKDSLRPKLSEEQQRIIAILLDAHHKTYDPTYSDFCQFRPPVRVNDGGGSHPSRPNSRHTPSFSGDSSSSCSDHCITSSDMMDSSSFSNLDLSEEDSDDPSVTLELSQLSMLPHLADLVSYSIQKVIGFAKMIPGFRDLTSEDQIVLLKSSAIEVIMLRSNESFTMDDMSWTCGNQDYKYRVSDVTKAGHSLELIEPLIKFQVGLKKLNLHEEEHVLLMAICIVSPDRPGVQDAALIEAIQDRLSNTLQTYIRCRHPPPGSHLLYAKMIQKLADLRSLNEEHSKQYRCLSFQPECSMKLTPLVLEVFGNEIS
Sequence of DNA dC->dU-editing enzyme APOBEC-3G (Homo sapiens) (Q9HC16 whole entry, looked up): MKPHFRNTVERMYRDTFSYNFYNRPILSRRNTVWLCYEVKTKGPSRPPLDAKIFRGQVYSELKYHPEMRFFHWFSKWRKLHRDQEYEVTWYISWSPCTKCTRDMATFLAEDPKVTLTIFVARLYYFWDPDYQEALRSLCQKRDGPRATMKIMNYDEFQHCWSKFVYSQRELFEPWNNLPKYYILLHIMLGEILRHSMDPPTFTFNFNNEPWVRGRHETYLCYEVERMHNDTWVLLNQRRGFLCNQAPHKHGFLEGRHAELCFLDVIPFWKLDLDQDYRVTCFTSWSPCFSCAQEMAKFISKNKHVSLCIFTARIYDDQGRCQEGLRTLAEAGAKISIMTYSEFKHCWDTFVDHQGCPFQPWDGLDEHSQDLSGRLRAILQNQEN

Cc1nc(-c2ccc(-c3ccc(C(=O)N4CCc5cc6c(cc54)C4(CCN(C)CC4)CO6)cc3)c(C)c2)no1
inactive: outcome [1]

CNCCc1c[nH]c2ccc(O)cc12
inactive: outcome [1]

CCOC(=O)c1cncn1[C@H](C)c1ccccc1
inactive: outcome [1]

c1ccc2occc2c1
inactive: Potency [2] | outcome [3] | activation [4] 3.58% and 1.61% | Potency [5]

CCCCC(CC)COC(=O)c1ccccc1C(=O)OCC(CC)CCCC (centres undefined)
inactive: Potency [2] | outcome [3] | outcome [6] | activation [4] 0.71% and -2.22% | activation [7] 0.194% and -1.46% | Potency [8] | outcome [9] | Potency [11] | outcome [12] | Potency [5] | Potency [13] | outcome [14] | Potency [16] | outcome [17]
-20.4% and -8.96%: max response [15]
-2.79% and 33.6%: max response [10]
-12.5% and -12.9%: max response [18]

c1ccc(CCCN2CCN(CCOC(c3ccccc3)c3ccccc3)CC2)cc1
inactive: outcome [1]

C1CCC(NC2CCCCC2)CC1
-3.33% and -12% and -7.77%: max response [18]
10% and 0.455%: max response [10]
-15% and -1.01% and -0.218%: max response [15]
inactive: Potency [2] | outcome [3] | activation [7] 3.43% and -1% and -4.74% | Potency [8] | outcome [9] | Potency [11] | outcome [12] | Potency [5] | Potency [13] | outcome [14] | Potency [16] | outcome [17]

COc1ccc(C(=O)c2c(C)n(CCN3CCOCC3)c3cc(I)ccc23)cc1
inactive: outcome [1]

Cc1cc(O)ccc1Cl
-6.7%: max response [15]
3.81%: max response [18]
inactive: Potency [2] | outcome [3] | outcome [6] | activation [4] 1.93% | Potency [8] | outcome [9] | Potency [11] | outcome [12] | Potency [5] | Potency [13] | outcome [14] | Potency [16] | outcome [17]
44.7%: max response [10]

Cc1nccc2c1[nH]c1ccccc12
inactive: outcome [1]

C=CCC1=C(C)C(OC(=O)C2C(C=C(C)C)C2(C)C)CC1=O (centres undefined)
-5.66%: max response [15]
-13.5% and -4.99%: max response [18]
inactive: Potency [2] | outcome [3] | activation [4] 7.39% and 8.42% | activation [7] 11.4% and 2.61% | Potency [8] | outcome [12] | Potency [5] | Potency [13] | outcome [14] | Potency [16] | outcome [17]

c1cc2ccc3cccc4ccc(c1)c2c34
50.8% and 2.37%: max response [10]
-6.58% and -8.62%: max response [15]
-9.93% and -1.15%: max response [18]
inactive: Potency [2] | outcome [3] | activation [19] 11.6% and 8.44% | Potency [20] | activation [4] -4.41% and -1.09% | activation [7] 1.46% and -7.46% | Potency [8] | outcome [9] | Potency [11] | outcome [12] | Potency [5] | Potency [13] | outcome [14] | Potency [16] | outcome [17]
